# TRPML1 agonist = qHTS for Agonists of the Human Mucolipin Transient Receptor Potential 1 (TRPML1) | Mucolipin-1 (Homo sapiens), Q9GZU1 | TRPML1-expressing cells, Ca2+ dye fluorescence, FDSS | activation, % (concentration not given with the values) | 410,000 tested, 0.12% active; in the data active = activation above about 50%; inconclusive = mostly about 30% to 49%
#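 Cells: TRPML1-DL, 1X Tet inducer, ~16 h at 37 degrees C/5% CO2. Dye: ABD Ca8 no-wash + quencher, 45-90 min RT. Read: 10 s baseline, compound add, 110 s agonist phase; 54-4 EC80 (4uM final), 110 s antagonist phase.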
# TRHR agonist = qHTS for Small Molecule Agonists and Allosteric Enhancers of Human TRH Receptor: Primary Screen for Agonists | Thyrotropin-releasing hormone receptor (Homo sapiens), P34981 | TRHR cells, calcium flux fluo-8, FDSS agonist mode | activation, % at 2 µM | 360,000 tested, 0.18% active | AID 493084, 2011; in the data active = activation above about 30%
# Target sequence (P34981 whole entry, looked up): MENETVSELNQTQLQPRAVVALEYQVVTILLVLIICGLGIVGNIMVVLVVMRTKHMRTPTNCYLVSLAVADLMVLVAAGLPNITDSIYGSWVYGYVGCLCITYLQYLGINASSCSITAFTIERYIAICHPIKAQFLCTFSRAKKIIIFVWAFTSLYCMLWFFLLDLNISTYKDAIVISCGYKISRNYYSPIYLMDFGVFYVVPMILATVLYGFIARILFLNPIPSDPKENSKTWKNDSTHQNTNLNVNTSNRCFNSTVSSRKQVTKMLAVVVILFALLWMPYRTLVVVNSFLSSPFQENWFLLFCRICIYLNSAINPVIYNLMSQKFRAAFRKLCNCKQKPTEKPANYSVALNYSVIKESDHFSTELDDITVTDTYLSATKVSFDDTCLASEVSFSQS
#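 In this calcium-flux screen, cells bearing human TRHR are dye-loaded with fluo-8, baselined for 10 cycles, then exposed to library compounds; positive kinetic calcium responses during the agonist phase mark hits, with TRH as control.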
# TRHR PAM = qHTS for Small Molecule Agonists and Allosteric Enhancers of Human TRH Receptor: Primary Screen for Enhancers. enhancement, % at 2 µM. Thyrotropin-releasing hormone receptor (Homo sapiens), P34981. 360,000 tested, 0.66% active. TRHR cells, fluo-8 calcium fluorescence, EC20 TRH enhancement; in the data active = enhancement above about 30%
#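 TRHR-expressing cells loaded with fluo-8 calcium dye were read kinetically (ex 480/em 530) during compound addition, then stimulated with an EC20 of TRH (10 nM final). Enhancement of the Gq-mediated intracellular calcium response was scored.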
# PTHR1 agonist = qHTS for PTHR1 Agonists: Primary Screen. 410,000 tested, 0.075% active. AID 743266, 2014. Potency, µM (series often up to 115 µM), actives largely listed as activators. Parathyroid hormone/parathyroid hormone-related peptide receptor (Homo sapiens), Q03431. HEK293 GP2 PTHR1 cells, GloSensor cAMP luminescence, 1 h; also: nearly all actives have a fitted effect of over 55% in size
#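 HEK-293-derived GP2 cells expressing PTHR1 and a GloSensor cAMP reporter, 3,000/well, plated overnight, given luciferin plus IBMX (each 0.5 mM as added) for 1 h at 37 °C, then compound for 1 h at 37 °C. Luminescence was read after 15 min at room temperature.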
# GLP1R cytotox = qHTS of GLP-1 Receptor Inverse Agonists: Cytotox Screen; HEK293 cAMP-luciferase reporter cells, luminescence, 24 h; Potency, µM (titrated, usually from 38.3 µM), usual class: inhibitors; 410,000 tested, 0.13% active; AID 624418, 2012;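 also: loss of luciferase light is scored as toxicity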
#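 Here, cytotoxicity is scored as loss of luminescence. The MLSMR collection was tested on cells seeded in medium containing 10% Nu serum, with a 24 hr compound exposure preceded by 12 hours of culture.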
# TRPML1 inh = qHTS for Inhibitors of the Human Mucolipin Transient Receptor Potential 1 (TRPML1); Mucolipin-1 (Homo sapiens), Q9GZU1; TRPML1-inducible cells, Ca2+ dye fluorescence, FDSS; active compounds read low; inhibition of EC80 agonist-evoked calcium signal; activity change, negative = inhibition, % (concentration not given with the values); 390,000 tested, 0.02% active; AID 624415, 2012; in the data active = activity change below about -50%; inconclusive = between about -30% and that limit;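 also: stimulus is agonist 54-4 at its EC80 concentration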
#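 Tet-induced TRPML1-DL cells loaded with Ca8 no-wash calcium dye were read kinetically on FDSS. Compound addition was followed by EC80 agonist 54-4 (4 uM final); inhibition was read over 110 s.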
# Numbers stand for hits; - = inactive; ? = inconclusive; . = no result shown; ! = not active in a repeat; [ ] = remark or other dose. A selection: hits, their analogues and other compounds. The true share with any hit is near 0.93%. Unless noted, calls follow the shape of the dose curve; as a rule, active = well fitted curve in the direction sought with a large enough effect; inconclusive = small, poorly fitted or top-dose-only effect, or another doubt; inactive = no such curve, though single readings can be large; an effect the other way counts as inactive or inconclusive.
SMILES,TRPML1 agonist,TRHR agonist,TRHR PAM,PTHR1 agonist,GLP1R cytotox,TRPML1 inh
O=C(c1c(F)cccc1F)N1CCCc2ccccc21,-,-,32,-,-,-
CCOc1ccc(S(=O)(=O)N2CCN(S(=O)(=O)c3ccc(C(C)=O)cc3)CC2)cc1,-,-,-,-,-,-
COCCOC(=O)N1CCN(/[N+]([O-])=N/Oc2ccc([N+](=O)[O-])cc2[N+](=O)[O-])CC1,-,.,.,.,.,-
O=C(NCCCc1cnc[nH]1)NCCCN(Cc1ccc(Cl)cc1)c1ccc(Br)cn1,-,.,.,.,.,.
COc1ccc(CCSc2n[nH]c(C(C)C)n2)cc1,-,.,.,.,.,.
Cc1ccc(NC(=O)CCN2C(=O)c3ccccc3Sc3ncccc32)cc1,-,-,-,50µM!,-,-
COc1ccccc1CN1CCCCC1C(=O)O (centres undefined),-,-,40.9,-,-,-
COc1ccc(-n2ncc(C(C)NS(=O)(=O)c3cccs3)c2C)cc1 (centres undefined),-,-,31,-,-,-
Cc1cc(C)n(-c2nc(NCC3CCCO3)c3c4c(sc3n2)COC(C)(C)C4)n1 (centres undefined),-,-,-,-,3.16µM,-
CCOc1ccc(S(=O)(=O)N2CN(c3cccc(C(C)=O)c3)c3nc4ccccc4nc32)cc1,64,.,.,-,-,-
CCCN1C(=O)/C(=C\C=C2\N(CC)c3ccccc3C2(C)C)SC1=S,-,36,-,-,-,-
CCOc1ccc(NC(=O)/C(C#N)=C/c2ccc(N3CCCC3)c(C)c2)cc1,-,32,-,-,-,-
c1ccc(Nc2nc3ccccc3n3cnnc23)cc1,-,-,34,-,-,-
CC(C)(C)n1ncc2c(=O)n(Cc3cc(F)ccc3Cl)cnc21,-,.,.,.,.,-
Cc1ccccc1C(=O)N1N=C(c2ccc(NS(C)(=O)=O)cc2)CC1c1cccs1 (centres undefined),-,-,-,-,-,-
CC(=O)Nc1ccc(NC(=O)COC(=O)/C(=C/c2ccccc2)n2nnnc2C)cc1,-,-,-,-,-,-
COc1cccc(C(=O)NNC2=C(C(=O)C(F)(F)F)CCC2)c1,-,-,33,-,-,-
O=C(O)/C=C/c1cc(F)c(S(=O)(=O)N2CCN(S(=O)(=O)c3ccc4c(c3)OCCO4)CC2)cc1F,.,-,-,.,.,.
COc1ccc(CC(=O)OCC(=O)NC(=O)NC2CCCCC2)cc1,-,-,39,-,-,-
O=C(Nc1c(Cl)cc([N+](=O)[O-])cc1Cl)c1cc(Cl)ccc1O,-,.,.,.,.,.
CC(=O)O[C@@H]1[C@@H](O)CN[C@@H]1Cc1ccccc1,-,.,.,.,.,-
O=C(NCCN1CCCCC1)Nc1ccc(F)cc1F,-,-,36.9,-,-,-
Cc1ccc(Cl)cc1NC(=O)Nc1cn(CC(C)C)c(=O)c2ccccc12,57,-,-,-,-,-
C[n+]1ccc(/C=C/c2cc[n+](C)c3ccccc23)c2ccccc21,-,.,.,.,.,.
COc1ccc(S(=O)(=O)Nc2cc3c(C(C)=O)c(C)oc3c3ccccc23)cc1,62.4,-,-,-,?,-
SMILES,TRPML1 agonist,TRHR agonist,TRHR PAM,PTHR1 agonist,GLP1R cytotox,TRPML1 inh
CC(=O)/C=C/n1c(=S)oc2ccccc21,-,-,-,-,11µM,-
CC(NC(=O)c1noc2c1CCCCC2)c1ccccc1 (centres undefined),-,-,30,-,-,-
Cc1cccc(-n2ncc3c(NCCCN4CCCC4=O)ncnc32)c1,-,-,-,-,-,-
CCCC1O[C@@H]2C[C@H]3[C@@H]4CCC5=CC(=O)C=C[C@]5(C)[C@H]4[C@@H](O)C[C@]3(C)[C@]2(C(=O)CO)O1 (some centres undefined),-,-,33,-,-,-
CCOc1cc(/C=C2\SC(=S)N(Nc3ccccc3)C2=O)ccc1O,-,35,-,-,-,-
CC(=O)Nc1ccc(NC(=O)C(C)OC(=O)/C(C#N)=C/c2ccc(N(C)C)cc2)cc1 (centres undefined),-,-,-,-,-,-
COc1ccc(C2C3C=CCC(c4cccc(/C=C/c5ccccc5)c4)C3C(=O)N2Cc2ccccc2)cc1Cl (centres undefined),-,.,.,.,.,-
Cc1cc(C)cc(Cn2ncc3c4sc(C)cc4n(C)c3c2=O)c1,.,-,-,.,.,.
CCn1c2ccccc2c2cc(/C=C3/C=Cc4ccccc43)ccc21,-,.,.,.,.,.
CCn1c(/C=C/c2ccccc2[N+](=O)[O-])nc2ccccc2c1=O,-,-,40,-,-,-
Cc1ccc(-c2cn3nc(N4CCCC(C(=O)NCc5ccccc5F)C4)sc3n2)cc1 (centres undefined),-,-,30.4,-,-,-
CC1(C)OC(=O)C2(Cc3cc(C(F)(F)F)ccc3N3CCCCC32)C(=O)O1 (centres undefined),-,.,.,.,.,.
COc1cccc(Cn2ncc3c4sc(C)cc4n(C)c3c2=O)c1,.,-,-,.,.,.
O=C(Nc1ccccc1Oc1ccccc1)c1cc([N+](=O)[O-])ccc1Cl,-,-,41,-,-,-
Cc1cccc(C)c1NC(=O)CN(C)CC(=O)Nc1cc(Cl)ccc1C#N,-,-,34.4,-,-,-
CC1(C)Cc2c(C#N)c(N3CCN(C(=O)c4ccccc4)CC3)nc(-c3ccco3)c2CS1,-,-,32.8,-,-,-
CCC(C)c1ccc(S(=O)(=O)Nc2cccnc2)cc1 (centres undefined),-,-,-,-,-,-
CC(C)Cc1nn2c(=O)cc(COC(=O)c3ccccc3NC(=O)c3ccccc3)nc2s1,-,-,-,?,-,-56
O=C(NCc1ccccc1)c1nc[nH]c1C(=O)NCc1ccccc1,-,-,33,-,-,-
c1cc(C2CCN(Cc3nc(-c4ccc5c(c4)OCO5)no3)CC2)ccn1,-,-,35,-,-,-
CN(C)C(CNC(=O)c1ccc(-c2ccccc2)cc1)c1ccccc1 (centres undefined),-,-,31,-,-,-
CN(c1ccc(/C=C/c2ccccc2)cc1)P1(=O)NCCCO1 (centres undefined),-,.,.,.,.,.
COc1ccc(CNc2ccccc2C(=O)NCc2ccccc2)cc1COc1ccc(NC(C)=O)cc1,-,.,.,.,.,.
C(=C\c1ccco1)/C1=NN(c2ccccc2)C(c2ccco2)C1 (centres undefined),-,-,-,-,-,-
COc1ccc(Cn2ccnc2SCC(=O)Nc2cccc(NC(C)=O)c2)cc1,-,-,-,-,-[7.66 µM],-

# Assay outcomes (PubChem)
